In the supplement of paper PMC6555819:

How the values were obtained:
Experiment in all cases: PBM binding z-score (relative to random genomic background probes); higher = stronger binding; sequences stand for … in GC…GCGATTGACAGCGTAGAATGAAGG
[1] = test system: RARb homodimer (NR concentration 270 nM)
Procedure, shortened: (§1)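 Each nuclear receptor dimer, without ligand, was incubated for 1 h on custom Agilent 4×180K protein-binding microarrays. Binding was detected with antibodies against each partner (one per run), and scanned fluorescence was regression-normalized. The binding z-scores are referenced to random human genomic background probes.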

[2] = test system: RARg:RXRa (NR concentration 270 nM, RXRa partner concentration 90 nM)
Procedure, shortened: as §1

[3] = test system: RARg homodimer (NR concentration 270 nM)
Procedure, shortened: as §1

[4] = test system: RXRa DBDmut IVT, anti-RXR (DBD mutation: RXRa K156A/R161A, NR concentration 90 nM)
Procedure, shortened: as §1

[5] = test system: RXRa homodimer (NR concentration 180 nM)
Procedure, shortened: as §1

[6] = test system: THRa:RXRa (NR concentration 90 nM, RXRa partner concentration 90 nM)
Procedure, shortened: as §1

[7] = test system: THRa homodimer (NR concentration 90 nM)
Procedure, shortened: as §1

[8] = test system: VDR homodimer (NR concentration 270 nM)
Procedure, shortened: as §1

Sequence: CCAAGCAGGCCAGGGTCACTCAAGCATTTCGCTT
- PBM binding z-score [1]: 2.75
- PBM binding z-score [2]: 3.16
- PBM binding z-score [3]: 2.36
- PBM binding z-score [4]: 0.375
- PBM binding z-score [5]: 3.22
- PBM binding z-score [6]: 3
- PBM binding z-score [7]: 1.15
- PBM binding z-score [8]: 1.51

Sequence: AGTCAAAGTTCCCTAGGTAACGTAAGATTCAGCT
- PBM binding z-score [1]: 0.045
- PBM binding z-score [2]: 0.0675
- PBM binding z-score [3]: 0.31
- PBM binding z-score [4]: 0.164
- PBM binding z-score [5]: -0.00363
- PBM binding z-score [6]: 0.427
- PBM binding z-score [7]: -0.151
- PBM binding z-score [8]: -0.324

Sequence: CGAACGCGGGCATGAGTTGATAGCAAATGCCGAT
- PBM binding z-score [1]: -0.346
- PBM binding z-score [2]: -0.206
- PBM binding z-score [3]: 0.05
- PBM binding z-score [4]: 0.305
- PBM binding z-score [5]: -0.124
- PBM binding z-score [6]: -0.413
- PBM binding z-score [7]: -0.72
- PBM binding z-score [8]: 0.0939

Sequence: CCGACTGGGGCCAGGTTACCATAACGCACAGCCA
- PBM binding z-score [1]: 0.918
- PBM binding z-score [2]: 0.349
- PBM binding z-score [3]: 0.638
- PBM binding z-score [4]: -0.672
- PBM binding z-score [5]: 0.426
- PBM binding z-score [6]: 0.785
- PBM binding z-score [7]: 0.378
- PBM binding z-score [8]: -0.444

Sequence: CCAACTAGGTCAAGGACAGTGAATCTCCGCACGC
- PBM binding z-score [1]: 3.18
- PBM binding z-score [2]: 3.66
- PBM binding z-score [3]: 4.42
- PBM binding z-score [4]: 1.8
- PBM binding z-score [5]: 2.41
- PBM binding z-score [6]: 3.16
- PBM binding z-score [7]: 2.22
- PBM binding z-score [8]: 0.694

Sequence: ACTAGTTGGTCAGCCGAGGTCACACACAATTCGG
- PBM binding z-score [1]: 4.36
- PBM binding z-score [2]: 4.25
- PBM binding z-score [3]: 4.08
- PBM binding z-score [4]: 0.998
- PBM binding z-score [5]: 4.34
- PBM binding z-score [6]: 5
- PBM binding z-score [7]: 4.33
- PBM binding z-score [8]: 4.04

Sequence: CCTTACGGGCCACTCCAGGTTATAGCATCGGAGT
- PBM binding z-score [1]: 0.457
- PBM binding z-score [2]: 0.099
- PBM binding z-score [3]: 0.515
- PBM binding z-score [4]: -0.62
- PBM binding z-score [5]: -0.0369
- PBM binding z-score [6]: 2.62
- PBM binding z-score [7]: 0.204
- PBM binding z-score [8]: 0.0382

Sequence: TCGAGTAGGTTACCAGTGGGGCATTCAGCTTTCT
- PBM binding z-score [1]: 0.636
- PBM binding z-score [2]: 1.06
- PBM binding z-score [3]: 0.275
- PBM binding z-score [4]: 0.241
- PBM binding z-score [5]: 0.437
- PBM binding z-score [6]: 0.157
- PBM binding z-score [7]: -0.534
- PBM binding z-score [8]: -0.388

Sequence: TCTTGTAGCTCAGCAGGTTAAGAAAGCTGGCCAA
- PBM binding z-score [1]: -0.305
- PBM binding z-score [2]: -0.557
- PBM binding z-score [3]: -0.799
- PBM binding z-score [4]: -0.298
- PBM binding z-score [5]: -0.011
- PBM binding z-score [6]: -0.123
- PBM binding z-score [7]: -0.926
- PBM binding z-score [8]: -0.952

Sequence: ACTCGGAGCACAAAGGTCAGAGCTACGCCAGTGA
- PBM binding z-score [1]: 4.45
- PBM binding z-score [2]: 5.16
- PBM binding z-score [3]: 5.11
- PBM binding z-score [4]: 0.345
- PBM binding z-score [5]: 4.98
- PBM binding z-score [6]: 2.63
- PBM binding z-score [7]: -0.28
- PBM binding z-score [8]: 0.477

Sequence: ACTTACGGGTCAACGAGGTTATAGGACGCGTATA
- PBM binding z-score [1]: 3.83
- PBM binding z-score [2]: 5.63
- PBM binding z-score [3]: 5.28
- PBM binding z-score [4]: 2.24
- PBM binding z-score [5]: 6.33
- PBM binding z-score [6]: 4.32
- PBM binding z-score [7]: 1.19
- PBM binding z-score [8]: 3.27

Sequence: TCTTGTAGATCAACTGGAGGTTAAGAAAGATCGA
- PBM binding z-score [1]: 0.645
- PBM binding z-score [2]: 1.23
- PBM binding z-score [3]: 0.313
- PBM binding z-score [4]: 0.336
- PBM binding z-score [5]: 0.971
- PBM binding z-score [6]: 1.1
- PBM binding z-score [7]: -0.207
- PBM binding z-score [8]: -0.0194

Sequence: GGAACGAGGGCCAAGTTGATAGCATCTGTCGACG
- PBM binding z-score [1]: -0.0615
- PBM binding z-score [2]: 0.0796
- PBM binding z-score [3]: 0.46
- PBM binding z-score [4]: 0.125
- PBM binding z-score [5]: 0.105
- PBM binding z-score [6]: -0.432
- PBM binding z-score [7]: -0.99
- PBM binding z-score [8]: -0.364

Sequence: TCTCGGAGGACACGAAGGTCGGAGCTTTCCAGAG
- PBM binding z-score [1]: 1.42
- PBM binding z-score [2]: 1.23
- PBM binding z-score [3]: 1.5
- PBM binding z-score [4]: 0.608
- PBM binding z-score [5]: 0.322
- PBM binding z-score [6]: 1.64
- PBM binding z-score [7]: 0.121
- PBM binding z-score [8]: 0.0854

Sequence: CGTCCAAGGTGAGCAGGTCAGTGAAAGCGACGTG
- PBM binding z-score [1]: 2.7
- PBM binding z-score [2]: 2.24
- PBM binding z-score [3]: 2.37
- PBM binding z-score [4]: -0.254
- PBM binding z-score [5]: 1.09
- PBM binding z-score [6]: 2
- PBM binding z-score [7]: 0.649
- PBM binding z-score [8]: -0.353

Sequence: AGAACGAGGGCACGCTGAGTTGAGAGCAGAGTAG
- PBM binding z-score [1]: 1.24
- PBM binding z-score [2]: 2.01
- PBM binding z-score [3]: 2.05
- PBM binding z-score [4]: 1.81
- PBM binding z-score [5]: 1.57
- PBM binding z-score [6]: 1.95
- PBM binding z-score [7]: -0.054
- PBM binding z-score [8]: 1.29

Sequence: CGTCCAAGGTCATAGGAGGTCGGTGAAGACAGAT
- PBM binding z-score [1]: 4.09
- PBM binding z-score [2]: 6.01
- PBM binding z-score [3]: 6.48
- PBM binding z-score [4]: 3.77
- PBM binding z-score [5]: 6.13
- PBM binding z-score [6]: 4.77
- PBM binding z-score [7]: 2.45
- PBM binding z-score [8]: 3.77

Sequence: TCTATTAGTTGATTAGGGGAACCGAAACAGCGGA
- PBM binding z-score [1]: 0.155
- PBM binding z-score [2]: 0.431
- PBM binding z-score [3]: 0.32
- PBM binding z-score [4]: 1.67
- PBM binding z-score [5]: 0.729
- PBM binding z-score [6]: 0.257
- PBM binding z-score [7]: 0.319
- PBM binding z-score [8]: 0.458

Sequence: ACTAGCAGGCCAAGTTTGGGTCACTGAAACAAAG
- PBM binding z-score [1]: 2.33
- PBM binding z-score [2]: 2.54
- PBM binding z-score [3]: 2.01
- PBM binding z-score [4]: -0.119
- PBM binding z-score [5]: 0.982
- PBM binding z-score [6]: 2.71
- PBM binding z-score [7]: 1.29
- PBM binding z-score [8]: 0.416

Sequence: CATCCAAGGTCAGCAGGTCAGTGAAAGCGACGTG
- PBM binding z-score [1]: 5.04
- PBM binding z-score [2]: 6.2
- PBM binding z-score [3]: 7.09
- PBM binding z-score [4]: 2.7
- PBM binding z-score [5]: 6.07
- PBM binding z-score [6]: 3.89
- PBM binding z-score [7]: 2.76
- PBM binding z-score [8]: 2.18

Sequence: AATATTAGTTGAGACGAGGGCAACCGATAGGTTG
- PBM binding z-score [1]: 1.28
- PBM binding z-score [2]: 0.902
- PBM binding z-score [3]: 0.922
- PBM binding z-score [4]: 0.47
- PBM binding z-score [5]: 0.883
- PBM binding z-score [6]: 2.64
- PBM binding z-score [7]: 0.504
- PBM binding z-score [8]: 1.73

Sequence: ATATGTAGGTTACATCCGGGACATTCAGGCTATG
- PBM binding z-score [1]: 0.852
- PBM binding z-score [2]: 1.56
- PBM binding z-score [3]: 1.27
- PBM binding z-score [4]: 0.669
- PBM binding z-score [5]: 1.27
- PBM binding z-score [6]: 2.66
- PBM binding z-score [7]: 1.46
- PBM binding z-score [8]: 0.967

Sequence: CAAACTAGGTCACAGAGGTCACAGTCCGTGCGTA
- PBM binding z-score [1]: 5.65
- PBM binding z-score [2]: 7.17
- PBM binding z-score [3]: 7.58
- PBM binding z-score [4]: 2.76
- PBM binding z-score [5]: 7.39
- PBM binding z-score [6]: 4.67
- PBM binding z-score [7]: 3.58
- PBM binding z-score [8]: 6.14

Sequence: CATACAGGGTCACCTAGGCCAGAGTAGGGACGGC
- PBM binding z-score [1]: 3.71
- PBM binding z-score [2]: 5.53
- PBM binding z-score [3]: 5.52
- PBM binding z-score [4]: 2.15
- PBM binding z-score [5]: 6.27
- PBM binding z-score [6]: 3.65
- PBM binding z-score [7]: 1.57
- PBM binding z-score [8]: 2.32

Sequence: CCTTTCGGGTCACTCCAGGTTATAGCATCGGAGT
- PBM binding z-score [1]: 3.43
- PBM binding z-score [2]: 4.46
- PBM binding z-score [3]: 4.55
- PBM binding z-score [4]: 2.36
- PBM binding z-score [5]: 4.03
- PBM binding z-score [6]: 5.16
- PBM binding z-score [7]: 3.18
- PBM binding z-score [8]: 1.87

Sequence: TCTTGTGGATCAATAGAGGTTAAGAAAGTGCGCT
- PBM binding z-score [1]: 1.26
- PBM binding z-score [2]: 0.875
- PBM binding z-score [3]: 0.534
- PBM binding z-score [4]: 0.749
- PBM binding z-score [5]: 1.22
- PBM binding z-score [6]: 2.23
- PBM binding z-score [7]: -0.3
- PBM binding z-score [8]: 0.314

Sequence: TCAGACAGGTGAAGGTAACTCCGGTACGCAGTCG
- PBM binding z-score [1]: 0.814
- PBM binding z-score [2]: 0.458
- PBM binding z-score [3]: 0.575
- PBM binding z-score [4]: 1.28
- PBM binding z-score [5]: 1.11
- PBM binding z-score [6]: 1.28
- PBM binding z-score [7]: 0.325
- PBM binding z-score [8]: -0.191

Sequence: GCAGACAGGTGAAACGCAGGTAACTCATGGTGGC
- PBM binding z-score [1]: 0.0324
- PBM binding z-score [2]: 0.941
- PBM binding z-score [3]: 0.44
- PBM binding z-score [4]: -0.582
- PBM binding z-score [5]: 0.943
- PBM binding z-score [6]: 1
- PBM binding z-score [7]: -0.808
- PBM binding z-score [8]: -0.818
